Assay results taken from PMC4552634, “A New Set of Chemical Starting Points with Plasmodium falciparum Transmission-Blocking Potential for Antimalarial Drug Discovery” (PLoS ONE, 2015).
The campaign covered roughly 13,000 compounds. About 3,200 (25%) showed an effect of 50% or more. This is one part of the list.

System: P. falciparum stage V gametocytes
Design: BacTiter-Glo ATP luminescence viability of purified stage V gametocytes in 384-well plates, per cent inhibition versus DMSO
Details: 48 h, 5 µM; inhibitor

| Structure (SMILES) | % Inhibition |
| --- | --- |
| CC1(C)N=C(N)N=C(N)N1OCCCOc1cc(Cl)ccc1Cl [TCMDC-131679] | 20.73% |
| COc1ccc(-n2c(=O)c3c(n4c(SC(C)C)nnc24)-c2ccccc2CC32CCCCC2)cc1 [TCMDC-125706] | 19.59% |
| O=S(=O)(NC1CCN(c2ccnc3cc(Cl)ccc23)C1)c1cccc(F)c1 (stereo not shown) [TCMDC-133657] | -15.22% |
| CS(=O)(=O)Nc1ccc2[nH]cc(C3CCN(CC4CCC(NC(=O)/C=C/c5ccc(Cl)c(Cl)c5)CC4)CC3)c2n1 (stereo not shown) [TCMDC-140088] | 4.239% |
| COc1cc(NC(=O)c2sc(-c3ccc(Cl)cc3)cc2NC(=O)c2cccnc2)ccc1OCCN1CCCC1 [TCMDC-135397] | 125.5% |
| Cc1cccc2[nH]c(-c3cccc(-c4ccc(NC(=O)c5ccc(=O)[nH]n5)cc4)c3)nc12 [TCMDC-137034] | -23.81% |
| O=C(Nc1ccncc1)c1cn(-c2ccccc2)nc1-c1cccs1 [TCMDC-125605] | -55.62% |
| CN1CCC(NCc2cccc(-c3cnc(NCc4ccccc4)nc3)c2)CC1 [TCMDC-134119] | 58.9% |
| COc1ccc(CCc2ccc(-c3c(C)[nH]c(C)c(Cl)c3=O)cc2)cc1OC [TCMDC-135789] | 86.31% |
| O=C(NCCCCCN1CCC(c2c[nH]c3ccccc23)CC1)Nc1cccc(I)c1 [TCMDC-139201] | 57.32% |
| Nc1nc(N)c2cc(C#Cc3ccc(-c4ccccc4)cc3)ccc2n1 [TCMDC-139006] | -7.862% |
| NCC(=O)Nc1cccc(Nc2nccc(-c3c(-c4cccc(NC(=O)c5ccccc5)c4)nn4ccccc34)n2)c1 [TCMDC-135671] | -11.23% |
| O=C(NC1CCN(Cc2ccccc2)C1)c1ccc(Nc2ccc(Br)cc2)nc1 (stereo not drawn) [TCMDC-133798] | -17.8% |
| O=c1cc(NCCCNCc2cc(Cl)cc(Cl)c2OCc2ccccc2)[nH]c2ccccc12 [TCMDC-139488] | -11.96% |
| Cc1ccc(C(=O)Cn2nc(-c3ccc(C)c(S(=O)(=O)N4CCCC4)c3)ccc2=O)cc1 [TCMDC-124704] | -26.21% |
| COc1ccc(-c2cc(C(=O)Nc3ccc(CCCN(C)Cc4ccc(OC)c(OC)c4)cc3)c3ccccc3n2)cc1 [TCMDC-131848] | 47.44% |
| COc1ccc(CNCCc2cccs2)cc1-c1ccc(S(=O)(=O)NCCN2CCCC2)s1 [TCMDC-132477] | 85.27% |
| O=C(Cc1cccc2ccccc12)NC1CCN(c2ccnc3cc(Cl)ccc23)C1 (stereo not shown) [TCMDC-133666] | -21.93% |
| CC[C@H]1CN2CC[C@H]1C[C@H]2[C@@H](O)c1cc(OCCCN(C)C)nc2ccc(OC)cc12 [TCMDC-131424] | 22.54% |
| CN(C)C(CNC(=O)c1cc(-c2ccncc2)c(-c2cc3ccccc3[nH]2)o1)c1ccccc1 (stereo not drawn) [TCMDC-135864] | 29.45% |
| CCOC(=O)c1c(CCc2ccc(C(F)(F)F)cc2)nc2c(c1-c1ccc(C(=O)N[C@@H](C)c3ccncc3)cc1)C(=O)N1CCC[C@@H]21 [TCMDC-138612] | 6.02% |
| Cc1cccc2[nH]c(-c3cccc(-c4cccc(NC(=O)CC5NC(=O)c6ccccc65)c4)c3)nc12 (stereo not drawn) [TCMDC-137093] | 12.03% |
| N#Cc1cc(N(CCCOc2cccc(OC(F)(F)F)c2)Cc2ccccc2C(F)(F)F)ccc1C(F)(F)F [TCMDC-132783] | -11.19% |
| Nc1nc2c(cnn2CCCCCCCP(=O)(O)O)c(=O)[nH]1 [TCMDC-137339] | 21.15% |

| Structure (SMILES) | % Inhibition |
| --- | --- |
| NC(=O)c1cc(-c2ccccc2)cc2c(C3CCC(NCc4ccccc4)C3)c[nH]c12 (stereo not drawn) [TCMDC-136335] | 119.1% |
| Cc1cc(Nc2ccccc2)nc(Nc2ccccc2C)n1 [TCMDC-123883] | 4.396% |
| Cc1cccc2[nH]c(-c3cccc(-c4ccc(NC(=O)CC5NC(=O)c6ccccc65)cc4)c3)nc12 (stereo not drawn) [TCMDC-137094] | -30.82% |
| O=C(Nc1ccccc1)N(Cc1cccc(-c2ccc(CNCCc3ccccc3)cc2)c1)C1CCN(Cc2ccccc2)CC1 [TCMDC-140588] | 106.9% |
| O=C(CCCC(=O)Nc1ccc(C2=NCCN2)cc1)Nc1ccc(C2=NCCN2)cc1 [TCMDC-138427] | -1.956% |
| O=C(Nc1ccc(-c2nc3ccccc3[nH]2)cc1)c1cncc(Br)c1 [TCMDC-123692] | 2.548% |
| COc1cc2nc(N(C)Cc3cc4c(Cl)cccc4s3)nc(N)c2cc1OC.Cl [TCMDC-131890] | 62.52% |
| O=c1cc(NCCCNC2CCCc3c2cc(Cl)c(Cl)c3Cl)[nH]c2ccccc12 (stereo not shown) [TCMDC-139478] | 2.268% |
| O=C(C1CC1)N1c2ccccc2CCc2ccccc21 [TCMDC-123880] | 17.87% |
| O=[N+]([O-])c1cccc(CNC2CCN(Cc3ccc(-c4ccccc4)cc3)CC2)c1 [TCMDC-141203] | 57.53% |
| C=C(C)CSc1nc2c(c(=O)n1CCc1ccccc1)C1(CCCC1)Cc1ccccc1-2 [TCMDC-123892] | 66.35% |
| COc1cc2nc(NCCc3ccccc3)nc(NCc3cnn(C)c3C)c2cc1OC [TCMDC-135459] | 100.1% |
| N#Cc1ccc(NC(=O)c2ccc(Cc3ccc4c(c3)CCN(C3CCC3)CC4)cn2)cc1 [TCMDC-136453] | 22.22% |
| CCn1c(SCc2ccccc2)nc2c1c(=O)[nH]c(=O)n2C [TCMDC-125734] | -6.834% |
| COc1ccc(NC(=O)Nc2ccc(-c3ccc(-c4nc5ccccc5[nH]4)cc3)cc2)cc1 [TCMDC-133248] | -24.62% |
| CC(=O)c1cccc2cc(C(=O)NC3CCC(CCN4CCc5ccc(C#N)cc5C4)CC3)[nH]c12 (stereo not shown) [TCMDC-139192] | 14.52% |
| COc1ccc(Nc2cc(C)nc(Nc3ccc(NC(C)=O)cc3)n2)cc1 [TCMDC-124979] | -41.12% |
| CN(CCN)Cc1ccc(-c2ccc(-c3nc4cc(C(F)(F)F)ccc4[nH]3)s2)cc1.O=C(O)C(F)(F)F [TCMDC-132821] | 65.23% |
| CCOC(=O)C(C(=O)OCC)c1nc(C)ns1 [TCMDC-131370] | 6.156% |
| NCCCCc1c(-c2ccc(Cl)c(Cl)c2)[nH]c2ccc(Cl)cc12 [TCMDC-125841] | 97.12% |
| CCOc1ccc(-c2nonc2NC(=O)c2ccccc2F)cc1OCC [TCMDC-125206] | 57.11% |
| Cc1cc(F)ccc1[C@H]1CNCCN1C(=O)N(C)[C@@H](C)c1cc(C(F)(F)F)cc(C(F)(F)F)c1 [TCMDC-138495] | 76.86% |
| CCc1ccccc1N1CCN(CCCCNC(=O)c2ccc(NC(=O)c3ccc(Cl)cc3)cc2)CC1 [TCMDC-138192] | 63.87% |
| CC(=O)Nc1cccc(/C=C/C(=O)N2CCC(N3CCCCC3)CC2)c1 [TCMDC-141128] | 9.67% |

| Structure (SMILES) | % Inhibition |
| --- | --- |
| Cc1noc(-c2ccc3c(c2)CCN(CCC2CCC(NC(=O)/C=C/c4ccc(F)cc4)CC2)CC3)n1 (stereo not shown) [TCMDC-139865] | -60.69% |
| CCN1CCC(N(Cc2ccc(-c3ccc(C(F)(F)F)s3)cc2)C(=O)Cn2c(CCc3cccc(F)c3F)nc(=O)c3ccccc32)CC1 [TCMDC-141282] | 107.7% |
| Fc1ccc(CNc2ccc3ncc(-c4cccnc4)n3n2)cc1 [TCMDC-136674] | 19.94% |
| CCCCCCc1cc(O)c2c3c(c(=O)oc2c1)CCN(C)C3 [TCMDC-124193] | 9.848% |
| Nc1cccc(CNCc2cccc(-c3cccc(-c4nc5ccccc5[nH]4)c3)c2)c1 [TCMDC-132942] | -10.95% |
| COc1ccc2nc(SC(C)C(=O)c3c[nH]c4ccccc34)[nH]c2c1 (stereo not shown) [TCMDC-125034] | 61.61% |
| Cc1noc(C)c1-c1cccc(CNCc2cccc(-c3cccc(-c4nc5cccc(C)c5[nH]4)c3)c2)c1.O=C(O)C(F)(F)F [TCMDC-133050] | -47.47% |
| CC(=O)CSC(C=Cc1ccc(N(C)C)cc1)=Nc1ccccc1 [TCMDC-137558] | -4.21% |
| CC(=O)C1=NN(c2ccc(C)cc2)C(c2cccs2)N1c1ccccc1 (stereo not drawn) [TCMDC-125627] | -78.13% |
| O=C(Nc1cccc(C(F)(F)F)c1)Nc1cc(F)c(F)cc1Cl [TCMDC-123779] | 32.47% |
| CCN(CCCN1CCCCC1)c1cc(C)nc(Nc2cc(Cl)ccc2C)n1 [TCMDC-132446] | 50.43% |
| Cc1ccc(-c2nc(NC(=O)Nc3ccc(C(F)(F)F)cc3)sc2C)cc1Cl [TCMDC-125584] | 10.27% |
| Cc1cnc(C[S+]([O-])c2nc3ccc(C(F)(F)F)cc3[nH]2)cc1OCc1ccccc1 (stereo not drawn) [TCMDC-131542] | 10.44% |
| Cc1[nH]c(C)c(-c2ccc(C(F)(F)F)cc2)c(=O)c1Br [TCMDC-137429] | 90.2% |
| Fc1ccc(CN2CCN(c3ncnc4cc(-c5ccccc5)sc34)CC2)cc1 [TCMDC-132385] | -47.67% |
| COc1cccc(C(=O)NC(C=Cc2ccccc2)c2cc(Cl)c3cccnc3c2O)c1 (stereo not drawn) [TCMDC-125550] | 112.7% |
| CN(C)Cc1cccc(-c2ccc(NC(=O)c3ccc4c(=O)n(C5CCCCC5)cnc4c3)cc2)c1 [TCMDC-132367] | -36.18% |
| NC(=O)c1cccc(C(=O)Nc2cccc(-c3cccc(-c4nc5ccccc5[nH]4)c3)c2)c1 [TCMDC-132194] | 0.2723% |
| FC(F)(F)c1ccc2[nH]c(-c3ccc(-c4cccc(CNCc5ccccc5)c4)s3)nc2c1.O=C(O)C(F)(F)F [TCMDC-132708] | -60.8% |
| CC1CN(c2cnn(Cc3ccc(NC(=O)Nc4cccc(C(F)(F)F)c4)cc3)c(=O)c2Cl)CC(C)N1 (stereo not shown) [TCMDC-141938] | -19.52% |
| O=S(=O)(NC1CCN(c2ccnc3cc(Cl)ccc23)C1)c1cccs1 (stereo not drawn) [TCMDC-133398] | 1.762% |
| O=C(/C=C/c1ccc(Cl)cc1)NCCCCCN1CCCN(C(=O)Nc2ccc(Cl)c(C(F)(F)F)c2)CC1 [TCMDC-136100] | -19.2% |
